Source: PubChem BioAssay
Calls of active or inactive are those of the source.

Columns and labels:
[1] = E. coli DRC41 culture turbidity changes, primary screen, E. coli filamentation inducer project, strain DRC41, OD650, 48 h (AID 1152);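 note: E. coli MC1000 strain DRC41 lacking acrAB efflux pump and sulA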; details: E. coli DRC41 (acrAB sulA), higher = more signal, called active from +8 up or from −8 down
[2] = small-molecule binders of probe aLefty1, primary screen, biochemical, small-molecule microarray, 635/667 nm fluorescence (AID 1153); details: higher = more signal;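 note: score merges spot fluorescence with signal-to-noise ratio from the scanned slide images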
[3] = PSAC antagonists in infected red cells, primary screen, cell-based, P. falciparum Indochina, OD700, 1 h (AID 1154); details: P. falciparum Indochina infected RBC osmotic lysis, higher = more signal, called active from +8 up or from −8 down
[4] = PSAC antagonists in infected red cells, primary screen, cell-based, P. falciparum Indochina, OD700, 2 h (AID 1155);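 note: lysis reports solute entry through the parasite surface anion channel PSAC; channel blockers reduce lysis of infected cells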; details: P. falciparum Indochina infected erythrocytes, osmotic lysis OD700; higher = more signal, called active from +8 up or from −8 down
[5] = osmotic lysis modulators in infected erythrocytes, primary screen, PSAC antagonist project, cell-based, P. falciparum Indochina, OD700, 3 h (AID 1156); details: higher = more signal, called active from +8 up or from −8 down
[6] = PSAC antagonists in infected red cells, primary screen, cell-based, P. falciparum Indochina, OD700, 18 h (AID 1157); details: P. falciparum Indochina infected erythrocytes, osmotic lysis OD700, 18 h; higher = more signal, called active from +8 up or from −8 down
[7] = modulators of S6 phosphorylation in cells, primary screen, cell-based, A549, cytoblot, luminescence, serum-stimulated (AID 1158); details: A549 phospho-S6 cytoblot, 5 h, higher = more signal;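 note: serum-stimulated A549 lung adenocarcinoma cells; signal is phosphorylated S6 detected by cytoblot immunostaining with HRP secondary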
[8] = target: NADPH oxidase 2 (Homo sapiens) (UniProt P04839); assay: NOX2-dependent H2O2 signal modulators, primary screen, NOX inhibitor project, cell-based, HEK293-NOX2, PMA-stimulated, Amplex Red fluorescence (AID 1159); details: 45 min, higher = more signal, called active from +8 up or from −8 down; note: test concentration not given here
Sequence of NADPH oxidase 2 (Homo sapiens) (P04839 whole entry, looked up): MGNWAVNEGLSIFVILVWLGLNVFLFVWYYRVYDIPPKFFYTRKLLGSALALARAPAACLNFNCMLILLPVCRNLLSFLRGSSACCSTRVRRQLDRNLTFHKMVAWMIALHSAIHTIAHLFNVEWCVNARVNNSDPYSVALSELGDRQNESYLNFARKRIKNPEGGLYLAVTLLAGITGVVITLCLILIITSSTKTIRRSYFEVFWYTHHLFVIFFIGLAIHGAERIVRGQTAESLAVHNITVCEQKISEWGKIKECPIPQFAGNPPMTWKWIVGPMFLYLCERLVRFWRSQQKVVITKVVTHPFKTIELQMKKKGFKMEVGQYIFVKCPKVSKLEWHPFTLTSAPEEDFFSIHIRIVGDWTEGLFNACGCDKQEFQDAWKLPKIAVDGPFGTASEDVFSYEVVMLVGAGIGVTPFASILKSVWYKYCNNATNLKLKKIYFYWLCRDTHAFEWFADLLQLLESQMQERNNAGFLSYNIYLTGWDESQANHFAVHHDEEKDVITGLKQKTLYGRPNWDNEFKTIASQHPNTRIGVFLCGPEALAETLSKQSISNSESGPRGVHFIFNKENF

[9] = target: NADPH oxidase 4 (Homo sapiens) (UniProt Q9NPH5); assay: NOX4-dependent H2O2 signal modulators, primary screen, NOX inhibitor project, cell-based, HEK293-NOX4, tetracycline-induced, Amplex Red fluorescence (AID 1160); details: 45 min, higher = more signal, called active from +8 up or from −8 down
Sequence of NADPH oxidase 4 (Homo sapiens) (Q9NPH5 whole entry, looked up): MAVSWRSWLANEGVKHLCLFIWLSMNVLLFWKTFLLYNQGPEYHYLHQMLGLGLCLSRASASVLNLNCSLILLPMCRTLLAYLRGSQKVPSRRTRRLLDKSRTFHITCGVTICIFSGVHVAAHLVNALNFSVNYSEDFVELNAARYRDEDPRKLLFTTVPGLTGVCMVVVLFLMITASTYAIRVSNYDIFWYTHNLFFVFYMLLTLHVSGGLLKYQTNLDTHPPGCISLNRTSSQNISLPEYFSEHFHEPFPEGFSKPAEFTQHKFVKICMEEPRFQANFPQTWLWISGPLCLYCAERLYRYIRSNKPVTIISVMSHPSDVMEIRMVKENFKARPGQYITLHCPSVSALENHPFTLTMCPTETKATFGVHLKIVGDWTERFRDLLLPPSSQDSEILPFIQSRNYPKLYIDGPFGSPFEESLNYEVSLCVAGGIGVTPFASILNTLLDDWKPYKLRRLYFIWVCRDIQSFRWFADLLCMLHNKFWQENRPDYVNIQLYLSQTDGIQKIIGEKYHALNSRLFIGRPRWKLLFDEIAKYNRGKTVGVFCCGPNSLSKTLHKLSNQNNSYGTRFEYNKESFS

[10] = target: NADPH oxidase 5 (Homo sapiens) (UniProt Q96PH1); assay: NOX5-dependent H2O2 signal modulators, primary screen, NOX inhibitor project, cell-based, HEK293-NOX5, Amplex Red fluorescence (AID 1161); details: HEK293-NOX5, ionomycin, 45 min, higher = more signal
Sequence of NADPH oxidase 5 (Homo sapiens) (Q96PH1 whole entry, looked up): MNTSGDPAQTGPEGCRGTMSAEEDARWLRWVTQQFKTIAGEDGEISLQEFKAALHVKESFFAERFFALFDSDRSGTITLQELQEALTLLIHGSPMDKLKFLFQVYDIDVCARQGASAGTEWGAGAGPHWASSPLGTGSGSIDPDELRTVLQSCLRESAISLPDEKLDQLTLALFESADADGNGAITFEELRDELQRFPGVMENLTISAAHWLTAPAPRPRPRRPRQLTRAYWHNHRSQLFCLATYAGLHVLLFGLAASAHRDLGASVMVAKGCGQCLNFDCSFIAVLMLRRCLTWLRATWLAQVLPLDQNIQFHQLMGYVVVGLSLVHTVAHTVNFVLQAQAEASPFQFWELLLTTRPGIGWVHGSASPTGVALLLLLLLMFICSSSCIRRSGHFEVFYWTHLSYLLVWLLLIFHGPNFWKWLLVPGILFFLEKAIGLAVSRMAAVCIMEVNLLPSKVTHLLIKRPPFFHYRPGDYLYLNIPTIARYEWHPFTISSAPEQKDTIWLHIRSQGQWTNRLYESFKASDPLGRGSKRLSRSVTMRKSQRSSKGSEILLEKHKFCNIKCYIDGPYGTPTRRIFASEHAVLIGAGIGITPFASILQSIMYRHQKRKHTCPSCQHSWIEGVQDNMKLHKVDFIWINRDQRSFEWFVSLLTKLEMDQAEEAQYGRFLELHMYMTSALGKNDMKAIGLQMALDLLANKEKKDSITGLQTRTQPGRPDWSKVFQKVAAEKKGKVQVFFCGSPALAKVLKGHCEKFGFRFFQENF

SMILES | z-score [1] | composite z-score [2] | z-score [3] | z-score [4] | z-score [5] | z-score [6] | z-score [7] | z-score [8] | z-score [9] | z-score [10]
COC(=O)c1ccc(OC)c(/C=C\CC(CCc2ccccc2)OC(C)=O)c1 (stereo not given) | -0.601 (inactive) | -0.456 | 8.9 (active) | 0.865 (inactive) | -0.297 (inactive) | 0.0093 (inactive) | -0.0781 | -0.135 (inactive) | 0.424 (inactive) | -0.983
C=CCC(OC(C)=O)[C@@H]1[C@@H](N(Cc2ccc(-c3ccccc3)cc2)C(=O)c2cccc3ccccc23)c2cc(OCCCO)ccc2N1C(=O)c1ccc2ccccc2n1 (stereo not given in full) | 0.214 (inactive) | 0.123 | 1.01 (inactive) | 0.569 (inactive) | -0.745 (inactive) | 0.357 (inactive) | 0.332 | 0.772 (inactive) | -0.294 (inactive) | -3.7
CCOC(=O)C1=CCC(c2cccc(Cl)c2)O1 (stereo not given) | -0.504 (inactive) | 0.152 | 14.9 (active) | 1.02 (inactive) | 0.75 (inactive) | -0.244 (inactive) | 1.61 | -4.41 (inactive) | -1.37 (inactive) | -3.51
C=C(COC)C(=O)CC[C@H](OC(=O)c1ccccc1-c1ccccc1C(=O)O)c1ccc(OCCO)cc1 | 0.146 (inactive) | 0.134 | 10.5 (active) | 1.72 (inactive) | 2 (inactive) | 0.626 (inactive) | -0.0494 | 0.00741 (inactive) | -0.221 (inactive) | -1.8
CC(C)NC(=O)[C@@H]1c2ccccc2C(=O)N(Cc2cc(C(F)(F)F)cc(C(F)(F)F)c2)[C@H]1c1ccc(CO)cc1 | -0.464 (inactive) | 0.358 | 1.54 (inactive) | 0.349 (inactive) | -0.113 (inactive) | 0.057 (inactive) | -0.167 | 0.513 (inactive) | 0.349 (inactive) | -0.284
COc1ccc([Si](C)(C)[C@@H]2[C@@H](CCO)O[C@]3(C(=O)N(Cc4cccc(N5C(=O)COc6ccccc65)c4)c4ccccc43)[C@H]2C)cc1 | 0.111 (inactive) | 0.139 | 3.9 (inactive) | 3.53 (inactive) | 0.797 (inactive) | 2.26 (inactive) | 0.373 | 0.416 (inactive) | 1.36 (inactive) | 1.49
NCCCCCCNC(=O)[C@H]1C[C@H]2C(=O)N3CCC[C@H]3C(=O)N2[C@H]1c1ccc(O)cc1 | -0.247 (inactive) | -0.19 | 1.55 (inactive) | 0.507 (inactive) | 0.403 (inactive) | 0.253 (inactive) | 0.648 | -0.019 (inactive) | 0.901 (inactive) | 0.386
CC(C)NC(=O)[C@@]1(Cc2ccccc2I)c2ccccc2C(=O)N(Cc2ccccc2C(F)(F)F)[C@H]1c1ccc(CO)cc1 | 0.267 (inactive) | 0.243 | 5.93 (inactive) | 1.82 (inactive) | 0.602 (inactive) | 1.19 (inactive) | -0.171 | 1.12 (inactive) | -0.213 (inactive) | 2.3
N#Cc1ccc(NN2C(C(O)c3ccccc3)C=CC3C(=O)N(c4ccccc4)C(=O)C32)cc1 (stereo not given) | -1.28 (inactive) | 0.0077 | 9.06 (active) | 0.611 (inactive) | 1.65 (inactive) | 0.58 (inactive) | -0.823 | -2.08 (inactive) | -5.5 (inactive) | -3.44
C[C@H]1ON(c2ccccc2)[C@@H](c2ccccc2)[C@@H]1C(=O)N1C(=O)OC[C@@H]1c1ccccc1 | 0.319 (inactive) | -0.0141 | 1.66 (inactive) | 0.895 (inactive) | -0.372 (inactive) | 0.28 (inactive) | 0.238 | 0.198 (inactive) | -0.28 (inactive) | -0.654
Cc1ccc(-c2cccc(=O)o2)cc1 | -0.418 (inactive) | -0.237 | 5.81 (inactive) | 1.02 (inactive) | -0.657 (inactive) | 0.609 (inactive) | -0.102 | 0.498 (inactive) | -1.66 (inactive) | 0.12
C[C@@]1([C@@H](NC(=O)c2cccs2)c2ccc(-c3ccccc3)cc2)C[C@H]1C1CCCCC1 | -1.79 (inactive) | 0.371 | 1.41 (inactive) | -0.427 (inactive) | 1.13 (inactive) | -1.34 (inactive) | 2.17 | -4.07 (inactive) | -4.4 (inactive) | -1.59
CC(C)(C)N1CC=CC23O[C@@H]4C=CCCOC(=O)C4[C@H]2C(=O)N(CCCO)[C@@H]3C1=O (stereo not given in full) | 0.471 (inactive) | -0.289 | 0.595 (inactive) | -1.01 (inactive) | 0.79 (inactive) | -1.49 (inactive) | 0.682 | -2.85 (inactive) | -2.02 (inactive) | -0.648
[N-]=[N+]=NCc1ccccc1[C@H]1OC(c2ccc(OCCCO)cc2)=N[C@@]1(Cc1ccccc1)C(N)=O | 0.0183 (inactive) | 0.174 | 25.2 (active) | 15.2 (active) | 1.79 (inactive) | 2.75 (inactive) | 0.534 | -0.17 (inactive) | 1.21 (inactive) | 1.2
CCCCC(CC)C(O)C1C=CC2C(=O)NC(=O)C2N1Nc1ccccn1 (stereo not given) | -0.757 (inactive) | -0.0754 | 1.68 (inactive) | 0.648 (inactive) | 0.186 (inactive) | 0.408 (inactive) | -0.606 | 0.201 (inactive) | -3.35 (inactive) | -2.14
C=C(C)[C@@H]1CC=C(C(O)C2C=CC3C(=O)N(C4CCCCC4)C(=O)C3N2Nc2ccc(OC)cc2)CC1 (stereo not given in full) | -0.441 (inactive) | 0.203 | 1.75 (inactive) | 0.415 (inactive) | 0.604 (inactive) | 0.56 (inactive) | -0.14 | 0.191 (inactive) | -1.34 (inactive) | -2.14
Cc1ccc(S[C@]2(C(=O)NCC(C)C)CC(=O)N(C3CCCCC3)[C@@H]2c2ccc(CO)cc2I)cc1 | 0.256 (inactive) | 0.568 | 4.6 (inactive) | 0.61 (inactive) | 0.796 (inactive) | 0.597 (inactive) | 0.212 | 1.54 (inactive) | -1.02 (inactive) | -2.07
O=C1O[C@H](c2ccccc2)[C@H](c2ccccc2)N2[C@H]1[C@@H](C(=O)N1CCCCCCC1)[C@]1(C(=O)Nc3ccccc31)[C@H]2c1ccc(O)cc1 | -0.0491 (inactive) | 2.97 | 0.517 (inactive) | 0.435 (inactive) | -0.882 (inactive) | 0.19 (inactive) | -0.541 | -4.42 (inactive) | -1.03 (inactive) | -3.4
COC(=O)[C@@]1(Cc2ccccc2)[C@H]2c3cc(C(=O)N4CCCC4)n(Cc4ccccc4)c3C[C@H]2CN1C(=O)c1ccccc1 | -1.83 (inactive) | 0.128 | 3.6 (inactive) | 0.945 (inactive) | 0.365 (inactive) | 1.03 (inactive) | -0.276 | -0.218 (inactive) | -0.0718 (inactive) | -1.23
O=C1OCCC=C[C@H]2OC34C=CCN(Cn5nnc6ccccc65)C(=O)[C@H]3N(CCCCCO)C(=O)[C@@H]4C12 (stereo not given in full) | 0.592 (inactive) | 0.119 | 2.34 (inactive) | 0.573 (inactive) | 2.35 (inactive) | 0.281 (inactive) | 0.0848 | 1.4 (inactive) | 0.279 (inactive) | 1.51
O=C1C[C@@](C(=O)O)(c2ccc([N+](=O)[O-])cc2)[C@@H](c2ccc(CO)cc2)N1CC12CC3CC(CC(C3)C1)C2 | -0.146 (inactive) | 0.0041 | 6.47 (inactive) | 0.964 (inactive) | 2.67 (inactive) | 0.279 (inactive) | 0.469 | -0.545 (inactive) | -2.72 (inactive) | -1.01
CC(C)C[C@@H]1NC(=O)[C@@]23C(=O)N[C@@H](Cc4ccccc4)C2[C@H](C)[C@@]2(C)O[C@H]2C3/C=C/C/C=C\CNC(=O)[C@@H]2CCCN2C1=O (stereo not given in full) | -0.797 (inactive) | -0.234 | 0.918 (inactive) | 0.182 (inactive) | -0.551 (inactive) | 0.01 (inactive) | 0.226 | 0.593 (inactive) | 1.14 (inactive) | 0.579
COc1ccc([Si](C)(C)[C@H]2[C@H](CCO)O[C@@]3(C(=O)N(Cc4cccc(N5CCOC5=O)c4)c4ccccc43)[C@@H]2C)cc1 | -0.286 (inactive) | -0.0917 | 31.7 (active) | 29.4 (active) | 1.37 (inactive) | 3.36 (inactive) | 0.469 | -1.96 (inactive) | 0.553 (inactive) | 0.479
COCCOC(=O)N1C(=O)[C@@]2(c3cc(C#CCNC(N)=O)ccc31)[C@H](C(N)=O)[C@H]1C(=O)O[C@H](c3ccccc3)[C@H](c3ccccc3)N1[C@@H]2c1ccc(OCCO)cc1 | -0.618 (inactive) | -0.41 | 6.81 (inactive) | 1.02 (inactive) | -0.0934 (inactive) | 0.237 (inactive) | -0.575 | 1.8 (inactive) | 1.04 (inactive) | 0.0625
C=CCNC(=O)[C@H]1[C@@H]2C(=O)O[C@@H](c3ccccc3)[C@@H](c3ccccc3)N2[C@@H](c2ccc(OCCO)cc2)[C@]12C(=O)N(C(=O)OCCOC)c1ccc(C#CC3=CCCCC3)cc12 | 1.1 (inactive) | 0.213 | 2.13 (inactive) | 1.76 (inactive) | 0.178 (inactive) | 0.948 (inactive) | 0.632 | 1.99 (inactive) | 0.421 (inactive) | 2.48
Cc1ccc(N2C(=O)c3ccccc3[C@](C)(C(=O)NC(C)C)[C@@H]2c2ccc(CO)cc2)nc1 | 1.07 (inactive) | -0.275 | 0.641 (inactive) | 0.414 (inactive) | 0.18 (inactive) | 0.232 (inactive) | 0.274 | 0.358 (inactive) | -0.357 (inactive) | -0.363
